Among the data in PubChem BioAssay AID488890 (Southern Research Specialized Biocontainment Screening …, 2010) are inhibition values, retold here.

Out of some 320,000 compounds screened, about 1,300 (0.41%) were called active. Not shown: some 3% with an inconclusive outcome. No rule for the calls is given here. The list is a sample of the results. Potency and affinity values are given separately.

The test is described as follows: growth inhibition of non-replicating M. tuberculosis (AID 488890).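 Also: plate controls were DMSO cells for no effect and high antibiotic wells for full effect.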 The settings on record: Mycobacterium tuberculosis non-replicating, at 25 µM, stronger effect = higher value.
For the molecule `CC(C)N(Cc1ccccc1)C(=O)CC(=O)N(Cc1ccccc1)C(C)C`, the inhibition (in general, the drop in the measured response relative to a control, in per cent) was 6.28%.

As to `CCc1ccc(-c2cc(C)no2)cc1S(=O)(=O)Nc1cc(C)ccn1`, the inhibition was -1.42%. For the molecule `CCOC(=O)N1CCN(C(=O)CN(C)S(=O)(=O)c2ccc(Cl)cc2)CC1`, the inhibition is -17.1%.

With `CSCCC(NC(=O)c1ccco1)C(=O)NC1CCCCCC1` (configuration not stated), the inhibition was -8.42%. As to `Cc1cc(Nc2nc3ccccc3nc2Cl)n(-c2ccccc2)n1`, the inhibition was 8.46%. The result for `CC(C)(O)C(=O)NNC(=S)NCc1ccco1` reads -2.82%; that for `CC(C)(C)NC(=S)NCc1ccco1`, -18.9%.

Consider `COc1ccc(/C=N/NC(=O)c2cccs2)c2ccccc12`, for which the inhibition was found to be 76.3%. As for `CCOC(=O)CCCNC(=O)COC(=O)c1ccc(O)cc1`, the inhibition is -2.65%. The result for `CCOC(=O)CCCNC(=O)COC(=O)c1cc(C)cc(C)c1` reads -5.81%; that for `COc1ccc(S(=O)(=O)NCC2CCCN(Cc3ccc(C)o3)C2)cc1` (configuration not stated), 8.61%.

With `COc1ccc(C(=O)N2CCN(CCNC(=O)C(=O)Nc3ccc(F)cc3)CC2)cc1OC`, the inhibition was -5.42%.

Consider `CC(C)NCC(=O)C12CC3CC(CC(C3)C1)C2`, for which the inhibition was -12.5%. As for `COc1ccc(C(=O)COC(=O)CCc2nc3ccccc3[nH]c2=O)cc1Br`, the inhibition came out at 5.73%. For `COC1CCCN(C(=O)c2ccc3oc(Cc4ccc(Cl)cc4)nc3c2)C1` (configuration not stated), the inhibition worked out at 23.6%. For `CCN(CC)c1ccc(CNCc2cccs2)cc1` the value was 6.27%; for `COc1cccc2cc(C(=O)NC(C)c3ccccc3)c(=O)oc12` (configuration not stated), 26.4%; for `Cc1cc(C)cc(OCC(=O)NNC(=O)c2cc3ccccc3o2)c1`, -4.01%. Turning to `COc1ccc2oc(=O)c(C(=O)NC(C)c3ccccc3)cc2c1` (configuration not stated), the inhibition came out at 16.5%. Take `CC(NC(=O)c1cc(Br)ccc1Br)c1ccccc1` (configuration not stated): the inhibition was -17.5%. On to `CC(=O)OCCNC(=O)c1cc2ccccc2oc1=O`, for which the inhibition was -10.9%.

Regarding `O=C(COc1ccccc1)NNC(=O)c1cc2ccccc2oc1=O`, the inhibition was 10.5%. `Cc1ccc(C(C)NC(=O)c2ccco2)cc1C` (configuration not stated): the inhibition amounted to 71.1%. For `CC(NC(=O)c1cc(Br)ccc1Cl)c1ccccc1` (configuration not stated), the inhibition came to 0.91%. For `Cc1ccccc1CS(=O)(=O)CCC(=O)NCCCN1CCOCC1` the value was -2.86%; for `CCN(CC)CCNC(=O)c1ccc(NC(=O)c2cc(-c3ccco3)nc3ccccc23)cc1`, 4.2%. The result for `O=C(CCc1ccccc1)Nc1cc(NC(=O)CCc2ccccc2)cc(C(=O)O)c1` reads -12.7%; that for `COc1ccc(C(=O)Nc2ccccc2NC(=O)c2ccc(OC)cc2)cc1`, -3.72%; that for `COc1ccc(-c2nc(-c3cccs3)no2)cc1`, 24.2%.

As to `COc1ccc(/C=N/c2nc3ccccc3n2CCN2CCCCC2)cc1OC`, the inhibition turned out to be 4.24%. Turning to `Cc1ccc(S(=O)(=O)N2CCOC2CNC(=O)C(=O)NCCN(C)C)cc1` (configuration not stated), the inhibition is -4.76%. On to `CCN(C(=O)COC(=O)c1ccc(Cl)cc1N)C1CCCCC1`, for which the inhibition worked out at 30.8%.
